Source: PubChem (National Center for Advancing Translational Sciences (NCATS))
In the library only some 21% were active in any assay of this set; here they are far more common.
Cycloheximide cs: counter-screen hit for Shiga toxin inhibitors, cycloheximide; cell reporter, cycloheximide protein synthesis inhibition counterscreen; max response, %; 300,000 tested, 12% active; AID 2314; in the data active means max response mostly above about 13%, no sharp cut-off; inactive means mostly below about 14%; further: read at 38.3 µM for the half of the compounds with a filed dose; 0% is about no effect
Pf growth 96h: inhibits malaria parasite growth, 96 h | P. falciparum luciferase reporter growth, 96 h | 320,000 tested, 6.9% active | Potency, µM (doses to about 28.7 µM), for the others: at the highest dose activity change, negative = inhibition, hits mostly inhibitors; further: potency means the concentration at half of the fitted maximal effect; on the % scale 0 is the no-effect control and ±100 the full control effect
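Two parasite generations (96 h, 37 C, 5% CO2) of compound exposure in infected erythrocytes (0.05% parasitemia, 2% hematocrit). Luciferase-reporter P. falciparum; decreased luminescence indicates inhibited growth, aimed at apicoplast-acting delayed death.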
NS1 function inh: influenza NS1 inhibition | 270,000 tested, 0.4% active | Potency, µM (series often up to 46.1 µM), for inactives: at the top dose activity, positive = more growth; calls by dose curve; further: potency means the concentration at half of the fitted maximal effect; actives are rising curves; nearly all actives have a fitted effect of over 50% in size
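Growth recovery, yeast-based: influenza A NS1 expressed in S. cerevisiae causes slow growth, and suppressors are detected by OD600. The parent strain without NS1 is used as positive control.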
Pf growth 48h: inhibits P. falciparum growth in the first generation, 48 h. P. falciparum luciferase growth in erythrocytes, 48 h. Potency, µM (highest dose often 28.7 µM), without a hit: at the highest dose activity change, negative = inhibition, actives largely listed as inhibitors. 310,000 tested, 5.9% active. AID 504832; further: potency means the concentration at half of the fitted maximal effect; on the % scale 0 is the no-effect control and ±100 the full control effect
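Erythrocytes infected with P. falciparum carrying an integrated firefly luciferase reporter (2% hematocrit, 0.1% parasitemia final) were exposed to compounds in RPMI 1640 with 0.5% Albumax at 37 C, 5% CO2. Growth inhibition was scored as reduced luminescence.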
SARS PLpro yeast: inhibitors of SARS-CoV papain-like protease in yeast; Potency, µM (top dose mostly 32.9 µM), for inactives: at the highest dose activity, positive = growth rescue, most hits filed as activators; 330,000 tested, 0.19% active; AID 485353; S. cerevisiae expressing SARS-CoV PLpro, growth rescue; calls by dose curve; further: potency means the concentration at half of the fitted maximal effect; 0% is about no effect; nearly all actives have a fitted effect of over 55% in size
Shiga inhibitor: Shiga toxin inhibition; Vero cells, Shiga toxin protein synthesis inhibition reporter; inhibition, % at 38.7 µM; 290,000 tested, 9.2% active; in the data active means inhibition mostly above about 28%, no sharp cut-off; inactive means mostly below about 43%; further: 0% is about no effect
* hit, by the source's call; ? = inconclusive; . = not tested or not shown; + = active, no number. Unless noted, the call rests on the fitted dose curve; in most records, active means well fitted inhibition curve with a large enough effect; inconclusive means small, poorly fitted or top-dose-only effect, or another doubt; inactive means no such curve, though single readings can be large or run the other way.

SMILES	Cycloheximide cs	Pf growth 96h	NS1 function inh	Pf growth 48h	SARS PLpro yeast	Shiga inhibitor
Cc1ccc(C)c(S(=O)(=O)N2CCCOC2CNC(=O)C(=O)NCCc2ccco2)c1 (stereo not drawn)	13.7	13.1µM*	0.5%	-5.3%	-3.5%	-1.3
O=C(c1ccc(Cl)c(Cl)c1)N1CCC(=O)N(C(COCc2ccccc2)Cc2ccccc2)CC1 (stereo not drawn)	-3.4	11.7µM*	-17.0%	?	-5.9%	1.1
Cc1cc(NC(=O)CSc2nnc(-c3ccc(Br)o3)n2Cc2ccccc2)no1	10.8	?	-3.9%	?	9.6%	-12.4
Cc1ccccc1NC(=O)CCNS(=O)(=O)c1ccc2c(c1)CCC(=O)N2	-2.0	?	2.9%	33.7%	-2.6%	-2.2
Clc1ccc(OCCN2CCOCC2)cc1	4.7	-0.7%	3.2%	?	-3.8%	13.5
O=C(COC(=O)c1cc(S(=O)(=O)N2CCCCC2)ccc1N1CCOCC1)c1ccc(Cl)cc1	.	13.1µM*	.	11.7µM*	2.5%	.
Cc1ccc(Nc2nc(NCC3CCCO3)nc(N)c2[N+](=O)[O-])cc1 (stereo not drawn)	1.1	11.7µM*	-6.1%	-28.4%	-16.8%	-6.0
O=C(Cc1cccs1)N1CCN(S(=O)(=O)c2cccc([N+](=O)[O-])c2)CC1	-3.2	-17.5%	0.2%	12.4%	18.9%	1.0
CNc1nc(N)c([N+](=O)[O-])c(NCC2CCCO2)n1 (stereo not drawn)	0.7	-2.8%	1.2%	2.08µM*	-0.3%	31.3
Cc1nn(Cc2ccccc2)c2sc(C(=O)N3CCN(Cc4ccc5c(c4)OCO5)CC3)cc12	-2.2	?	-33.9%	10.4µM*	.	-6.1
CCN(CC)S(=O)(=O)c1ccc(OC(C)C)c(NC(=O)c2c3c(nc4ccccc24)CCN(Cc2ccccc2)C3)c1	1.1	2.94µM*	-8.5%	2.62µM*	25.9%	-3.4
COc1ccc(C(CNC(=O)c2ccc(-c3nc4ccccc4s3)o2)N2CCCC2)cc1 (stereo not drawn)	.	10.4µM*	.	7.38µM*	1.4%	.
CCc1ccc(NC(=O)CCc2c(C)nn(-c3ccc(N4CCOCC4)nn3)c2C)cc1	42.1*	?	-10.2%	13.3%	-16.6%	45.0*
CC1(C)C2CC=C(/C=N/NC(=O)c3ccccc3O)C1C2 (stereo not drawn)	7.8	-24.3%	-11.0%	-20.4%	12.2%	36.0*
CC(=O)Nc1ccc(NC(=O)COC(=O)c2ccco2)cc1	11.3	10.9%	-1.9%	2.2%	-2.9%	13.0
COc1cccc(N2CCN(C(=O)CNC(=O)c3sc4ccccc4c3Cl)CC2)c1	8.7	?	18.3%	?	-5.2%	-2.8
Fc1ccc(NC(=S)N2CCN(c3cccc(C(F)(F)F)c3)CC2)cc1	-4.0	3.1%	1.5%	-0.2%	-31.8%	-8.7
COc1ccc(/C=N/OC(=O)Nc2ccccc2)cc1[N+](=O)[O-]	33.4*	32.1%	-14.1%	47.4%	-28.0%	+
O=C(O)c1cccc(N2C(=O)CSC2c2ccccc2)c1 (stereo not drawn)	-4.2	?	-1.1%	4.9%	1.8%	-5.5
COC(=O)c1c(-c2ccc(C)cc2)csc1NC(=S)NC(=O)c1ccc(F)cc1	-2.7	8.28µM*	13.0%	?	-3.7%	7.1
O=C(NCc1ccccn1)c1c(-c2ccccc2)sc2ccccc12	.	.	.	.	2.4%	.
N#CCSc1nc(-c2ccccc2)cs1	29.6*	.	-17.2%	37.1%	-5.7%	49.8*
CC12CCC=CC1C(c1ccc3ccccc3c1C=Cc1ccccc1)N(Cc1ccccc1)C2=O (stereo not drawn)	6.1	.	.	.	.	-1.2
CN(CCc1ccccn1)C(=O)CCC1CCCN(C(=O)c2ccsc2)C1 (stereo not drawn)	0.7	10.4µM*	1.2%	42.6%	0.0%	3.2
COc1ccc(-c2n[nH]c(C)c2-c2cscn2)c(O)c1	-3.9	0.0%	-1.2%	15.9%	0.5%	-3.5
SMILES	Cycloheximide cs	Pf growth 96h	NS1 function inh	Pf growth 48h	SARS PLpro yeast	Shiga inhibitor
CCCNC(=O)COC(=O)c1ccccc1C(=O)c1ccc(Cl)c([N+](=O)[O-])c1	59.7*	13.3%	.	?	2.4%	41.1
CC(=O)Nc1cccc(NS(=O)(=O)Cc2ccc(Cl)cc2)c1	7.5	14.7µM*	-49.9%	-14.6%	1.8%	32.4
CCCCC(=O)NC(c1ccccc1Cl)c1ccc2cccnc2c1O (stereo not drawn)	-1.9	119.9%	-71.3%	2.33µM*	?	6.5
N#CC1(NC(=O)CN2CCc3ccccc3C2)CCCC1	-4.8	-11.2%	.	6.6%	1.6%	-11.6
O=C(COC(=O)c1cc2ccccc2oc1=O)Nc1cccc(S(=O)(=O)N2CCCCCC2)c1	27.2*	22.0%	-4.7%	-5.5%	6.2%	64.1*
COc1ccc2c(c1OC)C(=O)N1N=C(c3ccc(Cl)cc3)CC21 (stereo not drawn)	13.0*	-16.2%	-17.1%	5.86µM*	-17.4%	8.2
S=C(NCc1ccncc1)Nc1ccc(Cl)cc1Cl	7.7	22.6%	0.7%	-35.3%	0.1%	2.8
C[C@@]12C(=O)Nc3cc(Cl)ccc3C(=O)N1[C@H]1c3cc(Br)ccc3OC[C@@H]1[C@@H]2c1ccccc1	.	9.28µM*	.	9.28µM*	1.1%	.
CCc1cc[n+](-c2nc3ccccc3nc2[N-]S(=O)(=O)c2ccc(Br)s2)cc1	13.0*	?	23.9%	-5.4%	4.3%	43.9
NC(CSS(=O)(=O)O)=N[C@@H]1C[C@H]2CC[C@@H]1C2	.	.	0.7%	.	.	.
Cc1ccccc1NC(=S)NN1CCN(C)CC1	-4.3	-15.5%	2.0%	1.1%	3.3%	30.7
Cc1cc(C)nc(Sc2nc(Cl)nc(N(c3ccccc3)c3ccccc3)n2)n1	5.6	.	-2.7%	?	4.5%	1.9
OCCN(CCCn1c(-c2ccncc2)nc2ccccc21)c1nc(CN2CCCCC2)cs1	-3.5	?	7.3%	-25.2%	-8.9%	6.0
COc1cc([N+](=O)[O-])ccc1NC(=O)C[n+]1ccccc1	-2.5	54.5%	-7.7%	-3.3%	26.9%	-9.2
CCn1c(CNC(=O)c2ccco2)nnc1SCC(=O)Nc1ccc(Br)cc1F	1.1	?	-2.0%	?	7.2%	-5.3
Cc1nc2sc(C(=O)c3ccccc3)c(N)c2c(C)c1C	24.2*	29.1%	.	30.2%	-1.5%	30.9
Cc1cccc(C)c1NC(=O)c1cc(S(=O)(=O)N2CCOCC2)ccc1F	-2.0	-2.5%	4.2%	?	8.4%	19.6
COc1ccc(S(=O)(=O)NCCc2cn3nc(C)c(C)nc3n2)cc1F	-1.7	36.2%	-1.9%	22.5%	3.2%	-1.3
Cc1ccc(S(=O)(=O)N2CCCNCC2)cc1	4.0	-6.1%	4.0%	?	2.5%	7.7
O=C(C1=C[C@H](c2ccc(Br)cc2)C[C@H](OCCCCO)O1)N1CCN(Cc2ccccc2)CC1	1.3	?	-5.7%	?	0.2%	2.4
CC1=NC(=O)C(N=Nc2cccc(O)c2)N1c1ccccc1 (stereo not drawn)	27.1*	99.3%	-5.6%	.	-3.9%	55.3*
CC1CCCN(S(=O)(=O)c2cc(C(=O)NCc3ccco3)ccc2Cl)C1 (stereo not drawn)	.	.	.	.	-1.5%	.
COC(=O)c1cc(C(=O)OCC(=O)Nc2ccccc2OC(F)F)cc([N+](=O)[O-])c1	-2.3	18.1%	-6.0%	5.9%	14.9%	-11.2
COc1ccc(C(=O)NCCSC2CCCCC2)cc1	42.0*	131.7%	-2.1%	31.5%	-0.7%	79.6*
